# Results as given in PubChem BioAssay AID1458 (National Center for Advancing Translational Sciences (NCATS), 2008).
# The campaign covered roughly 210,000 compounds. About 5,900 (2.8%) were called active. About 5% were inconclusive and are not listed. For the sample, actives were picked, then their nearest neighbours and some compounds at random. A number with no mark means an inactive call. Calls come from the whole dose curve; as a rule, active = well fitted activation curve with a large enough effect; inconclusive = small, poorly fitted or top-dose-only effect; inactive = no such curve, though single readings can be large or run the other way.
# Test: qHTS Assay for Enhancers of SMN2 Splice Variant Expression; note: nearly all actives have a fitted effect of over 55% in size; for activity change, positive = activation: % of control where 0% means no effect
# Details: HEK293 SMN2-luciferase splicing reporter, luminescence, 30-36 h; series mostly up to 46.1 µM; activity change, positive = activation: at the top concentration
# Summary of the method: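 qHTS luciferase splicing reporter: luminescence rises when SMN2 exon 7 is included in transfected HEK293 cells. Compound exposure lasted 30-36 h at 37C, with 4.5 mM final sodium butyrate as control, followed by a ONE-Glo read.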
# Potency is the fitted concentration of half-maximal effect.
Structure (SMILES),"activity change, positive = activation [%]",Potency
COc1ccccc1OCCNC(=O)c1cc([N+](=O)[O-])cc([N+](=O)[O-])c1,5.17,
Cc1cccc(N2CCN(C(=O)c3oc(=O)c4ccccc4c3-c3ccccc3)CC2)c1C,-0.849,
COc1cc2ccccc2cc1C(=O)Nc1cccc(-c2nc3ccccc3o2)c1,-1.36,
CCOC(=O)c1ccc(NC(=O)c2ncn(-c3ccccc3)n2)cc1,2.79,
CCCCSc1nnc(-c2ccc(C)cc2)o1,,11.2 µM (active)
COc1ccc(C)cc1Nc1nc(-c2c(C)[nH]c3ccccc23)cs1,14,
O=C(CN1C(=O)COc2ccccc21)NCCN1CCc2ccccc2C1,,7.08 µM (active)
O=C(NCCC1=CCCCC1)C1CCN(Cc2cnn(-c3ccccc3)c2-n2cccc2)CC1,-22.3,
Cc1ccc(CNC(=O)C2CCN(S(=O)(=O)c3ccc4nc5c(c(C(=O)O)c4c3)CC(C)CC5)CC2)cc1 (configuration not stated),4.28,
COc1cc(Cl)c(C)cc1NC(=O)CCc1nc2cccnc2n1Cc1cccs1,-6.37,
O=C(Nc1ccc(Cl)cn1)Nc1cccs1,13.8,
CN1CCN(c2ccc(NC(=O)c3ccc4c(c3)OCCO4)cc2Cl)CC1,,14.1 µM (active)
Oc1ccccc1-c1nc(/C=C/c2ccc(F)cc2)no1,3.13,
CCc1nnc(NC(=O)c2c(O)c3c([nH]c2=O)CCCC3)s1,,14.1 µM (active)
COc1ccc2oc(-c3cccc(NC(=O)CSc4ccc(Cl)cc4)c3)nc2c1,,8.91 µM (active)
Cc1cccc(NC(=O)Nc2nnc(-c3ccccc3)o2)c1,-14,
COc1ccc(OC)c(/C=C/C(=O)OCC(=O)Nc2ccc3c(c2)OCCO3)c1,-0.868,
O=C(Nc1cccc2cccnc12)c1cccc2c(Br)cccc12,2.49,
COc1ccc(CNC(=O)CC2Oc3ccc(C)cc3NC2=O)cc1 (configuration not stated),3.76,
COc1ccc(CNC(=O)Cn2nnc(-c3ccc(S(C)(=O)=O)cc3)n2)cc1,-2.53,
Cc1ccc(-c2nnc3c4ccccc4c(C)nn23)cc1NC(=O)c1cccc(Br)c1,-0.0665,
COc1ccc(CC(=O)c2ccc(O)cc2O)cc1OC,19.7,
Cc1sc(C2C(C#N)=C(N)N(c3cccc(Cl)c3)C3=C2C(=O)CCC3)cc1CN1CCOCC1 (configuration not stated),8.27,

Structure (SMILES),"activity change, positive = activation [%]",Potency
COc1ccc(NC(=O)CCc2nnc3n(CC(C)C)c(=O)c4ccccc4n23)cc1OC,-12.1,
CSc1ccc(CCNC(=O)c2cnn(-c3ccccc3)c2-n2cccc2)cc1,-6.66,
CCCc1ccc(-c2csc(NC(=O)Cc3cccs3)n2)cc1,-91.3,
Cc1cccc(CSc2nc3ccncc3n2CC(=O)N(C)C2CCCCC2)c1,3.04,
Cc1cc2c(=O)n(C)c(SCC(=O)c3cc4ccccc4o3)nc2s1,-1.87,
COc1ccc(OC)c(-c2csc(-c3c(N)c(C(=O)c4ccccc4)n4ccccc34)n2)c1,-0.921,
COc1ccc(C(=O)NCc2cn3ccccc3n2)cc1,-14,
Cn1c(=O)cc(OCC(=O)N2CCN(c3ccccc3)CC2)c2ccccc21,4.37,
COc1ccc(S(=O)(=O)NCCSc2nnnn2-c2ccccc2)cc1,-43.5,
CCc1cc(C(N)=O)c(NC(=O)c2ccc(OC)cc2)s1,,11.2 µM (active)
CCOC(=O)N1CCc2c(sc3c2c(=O)n(-c2ccc(CC)cc2)c(=O)n3C)C1,-4.84,
O=c1[nH]c2cc(Br)ccc2n2cccc12,22.8,
COc1cccc(OC)c1C(=O)Nc1nnc(C(C)C)s1,-3.99,
CCS(=O)(=O)C1=NSC2=NC(=O)/C(=C\c3cc(C)n(-c4cccc(OC)c4)c3C)C(=N)N21,5.92,
Cc1ccc(NC(=O)Nc2ccccc2)c(Br)c1,,12.6 µM (active)
CCc1ccc2oc(-c3ccc(C)c(NC(=O)/C=C/c4ccco4)c3)nc2c1,4.88,
C=CCNc1cnn(-c2ccc(C)cc2)c(=O)c1Cl,,11.2 µM (active)
COc1ccc(-c2cn3ccsc3n2)cc1,,15.8 µM (active)
O=C(CSc1oc(-c2ccccc2)nc1S(=O)(=O)c1ccc(Br)cc1)NC1CCCCC1,-5.27,
Cc1ccc(NN=C2C(=O)OC(C)(C)OC2=O)c(C)c1,29.2,
CCOc1ccccc1C(=O)NC1(C(F)(F)F)NC(=O)N(CCc2ccc(OC)c(OC)c2)C1=O (configuration not stated),-22.8,
COc1cccc(CNC(=O)CCC(=O)N2CC3CCCN3c3ccccc32)c1 (configuration not stated),5.39,
COc1ccc(NC(=O)C(=O)NCc2ccco2)cc1,0.617,

Structure (SMILES),"activity change, positive = activation [%]",Potency
CCOc1cccc(/C=C/c2ccc3ccccc3n2)c1OC(C)=O,,1.58 µM (active)
COc1ccc(CNc2nc(-c3ccccc3)nn2C(=O)c2ccccc2OC)cc1,10.8,
CCc1ccc(CNC(=O)c2cc3cc4ccc(OC)cc4nc3o2)cc1,-28.9,
O=C(Nc1ccc(Br)cn1)c1ccc([N+](=O)[O-])cc1Cl,,7.08 µM (active)
COc1cccc(C(=O)Nc2ccc(NC(=O)c3ccco3)cn2)c1,-2.24,
CCCC(=O)Nc1nc2ccc(NC(=O)c3c(F)c(F)c(OC)c(F)c3F)cc2s1,-26.8,
CCOCCCNC(=O)c1c(NC(=O)Cc2coc3ccc(C)cc23)sc2c1CCC2,-4.12,
CCCCCn1c(=O)[nH]c2cc(C(=O)NCCN(C)CCCC)ccc2c1=O,15.9,
CCCOC(=O)Nc1ccccc1C(N)=O,8.03,
COc1cccc(OCC(=O)NNC(=O)c2cnccn2)c1,2.02,
COc1cc(C(=O)N2CCN(C(=O)COc3cccc(C)c3)CC2)cc(OC)c1OC,21.2,
CCOc1cc(C)c(Cl)cc1S(=O)(=O)n1nnc2ccccc21,,17.8 µM (active)
Cc1cc(O)cc(O)c1C(=O)Cc1cnn(-c2ccccc2)c1,-16.1,
COc1ccccc1NC(=O)CSc1oc(-c2ccco2)nc1S(=O)(=O)c1ccc(Br)cc1,2.03,
Cc1ccccc1-c1nc(CS(=O)(=O)CC(=O)Nc2cc(Cl)cc(Cl)c2)c(C)o1,2.55,
O=C(NCc1ccc2c(c1)OCO2)c1ccc(Cl)s1,5.84,
COc1ccccc1C(=O)n1nc(-c2ccccc2)nc1N,16.8,
Cc1ccc(Cl)cc1N1CCN(C(=O)CN2C(=O)COc3ccc(S(=O)(=O)N4CCOCC4)cc32)CC1,1.39,
Brc1cccc(-c2nnn3c2nc(NC2CCCCC2)c2ccccc23)c1,-4.5,
CCC(=O)N1CCc2cc(S(=O)(=O)NC(Cc3ccccc3)C(=O)NCc3ccc(C)cc3)ccc21 (configuration not stated),2.27,
CCCCN(C)CCNC(=O)C1CCCN(S(=O)(=O)c2cccc3nsnc23)C1 (configuration not stated),-0.0075,
